CHX counter = counter-screen for Shiga toxin inhibitors: cycloheximide protein synthesis inhibition; cell reporter, cycloheximide protein synthesis inhibition counterscreen; max response, %; AID 2314; hit rate 12% among 300,000; in the data active = max response mostly above about 13%, no sharp cut-off; inactive = mostly below about 14%; also: read at 38.3 µM for the half of the compounds with a filed dose; 0% is about no effect
MARV entry inh = blocks Marburg virus binding to or entry into cells. Marburg virus pseudotyped entry inhibition, cell reporter. Potency, µM (series often up to 37.8 µM), inactives show top-dose activity change, negative = inhibition, actives largely listed as inhibitors. hit rate 1.8% among 300,000. AID 540276; calls by dose curve; tested in HEK293 cells; also: potency is read from the fitted curve at half-maximal effect; % is scaled to controls: 0 for no effect and ±100 for the full control effect
Shiga toxin inh = inhibitors of Shiga toxin in Vero cells. Vero cells, Shiga toxin protein synthesis inhibition reporter. inhibition, % at 38.7 µM. hit rate 9.2% among 290,000. AID 2315; in the data active = inhibition mostly above about 28%, no sharp cut-off; inactive = mostly below about 43%; also: 0% is about no effect
Lassa entry inh = Lassa virus entry inhibition. Lassa virus pseudotype entry inhibition, cell reporter. Potency, µM (top dose mostly 37.9 µM), for inactives: at the highest dose activity change, negative = inhibition, actives largely listed as inhibitors. hit rate 1.2% among 300,000; calls by dose curve; tested in HEK293 cells; also: potency is read from the fitted curve at half-maximal effect; % is scaled to controls: 0 for no effect and ±100 for the full control effect; nearly all actives have a fitted effect of over 50% in size
Numbers without * were called inactive; ? = inconclusive; . = no result shown; [ ] = remark or other dose. In the library only some 12% were active in any assay of this set; here they are far more common.

SMILES	CHX counter	MARV entry inh	Shiga toxin inh	Lassa entry inh
CCOC(=O)N1C(C)CN(/[N+]([O-])=N/Oc2ccc([N+](=O)[O-])cc2[N+](=O)[O-])CC1C (centres undefined)	7	.	32	.
O=C(COC(=O)COc1ccccc1F)Nc1ccc(Cl)cn1	-2	-5%[46.1 µM]	1	-3%[46.1 µM]
COc1cc(N/N=C(\C)c2ccc(O)c(C)c2)nc(-c2ccccc2)n1	21	?	15	?
Nc1[nH]n(-c2ccccc2)c(=O)c1N=Nc1ccccc1[N+](=O)[O-]	13*	?	25	0%
O=C(c1cc(-c2ccc(Cl)cc2)on1)N1CCCCCC1	27*	?	109*	?
COCCn1c(C)cc(C2=NNC(=Nc3ccccc3F)SC2)c1C	95*	?	104*	2µM*
CC(SCc1ccccc1)C(=O)N/N=C/c1ccc2c(c1)OCO2 (centres undefined)	8	-4%	24	?
CCCCNC(=O)/C(C#N)=C/c1ccc2c(c1)OCCO2	47*	8%	50*	?
CCCCn1c(N)c(N(CC(C)C)C(=O)CCNC(=O)c2ccc([N+](=O)[O-])cc2)c(=O)[nH]c1=O	.	-2%	.	1%
O=C(c1cccs1)N1N=C(c2ccccc2)CC1c1ccccc1 (centres undefined)	1	?	-5	?
C1CCC(N=C(NC23CC4CC(CC(C4)C2)C3)N2CCOCC2)CC1	.	10µM*	.	-33%
COc1ccc(C(=O)NNC(=S)Nc2ccccc2)cc1	41*	-8%	58	-1%
CC(C)N1C(=S)N=C2C=C(C(F)(F)F)C=CC21 (centres undefined)	.	-18%[46.1 µM]	.	.
Cc1cccc(-c2noc(CSc3nc(-c4ccc(F)cc4)cc(=O)[nH]3)n2)c1	.	.	.	4%[46.1 µM]
O=C(Cc1nc2ccccc2[nH]1)c1ccc(Cl)cc1	23*	3%[46.1 µM]	62*	.
O=C(NNc1ccccc1)Nc1ccccc1F	20*	8%[46.1 µM]	87*	-23%
Cc1ccc(NC(=O)C2(c3cccs3)CCOCC2)cc1Cl	.	.	.	-15%[46.1 µM]
O=Cc1cn(-c2ccccc2)nc1-c1ccc2c(c1)OCCO2	57*	?	99*	?
Cc1ccc(C)c(CN2C(=O)c3ccccc3S(=O)(=O)c3ccc(C(=O)N4CCOCC4)cc32)c1	.	7%[46.1 µM]	.	-12%[46.1 µM]
Clc1ccccc1-c1nc(/C=N/N2CCOCC2)c2ccccn12	7	-2%	27	-5%
COc1ccc(CNC(=O)CSc2nc3ccc(C)cc3[nH]2)cc1	26*	?	30	?
CC(C)(C)c1ccc(/C=C/C(=O)c2ccc(NC3=NCCCS3)cc2)cc1	31*	3%	78*	.
CCOC(=O)C1=C([Si](C)(C)C)c2ccccc2N(S(=O)(=O)C(F)(F)F)C1C(=O)OCC (centres undefined)	3	.	56	.
Cn1c2ccccc2c(=O)c2ccc(C#Cc3ccc(N)cc3)cc21	26*	.	20	.
COc1ccc(C)cc1NC(=O)CN(C)C1CCCCC1	-4	-18%[46.1 µM]	-7	-18%
SMILES	CHX counter	MARV entry inh	Shiga toxin inh	Lassa entry inh
CCOc1ccc(CNC(=O)c2cc3c(=O)oc4ccc(C)cc4c3s2)cc1	.	14%[46.1 µM]	.	9%[46.1 µM]
O=C(NCCc1ccccn1)c1ccc(OC(F)F)cc1	25*	?	75*	-24%[46.1 µM]
CN(C)S(=O)(=O)c1ccc(C(=O)Nc2nc(-c3cc4ccccc4o3)cs2)cc1	1	?	3	?
CC(=O)c1ccc(NC(=O)c2nc(-c3ccccc3)n(-c3ccc(Cl)cc3)n2)cc1	.	12%[46.1 µM]	.	-9%[46.1 µM]
O=C1N(Cc2ccccc2C(F)(F)F)c2ccccc2[C@@]12O[C@H](COc1ccccc1)CC1=C2CCC1	.	-24%[14.2 µM]	.	.
COc1ccccc1CNc1cc(-c2ccccc2)ccc1OC	6	-24%	-9	1%
O=C(NCc1ccc(-c2nc3ccccc3s2)cc1)c1ccco1	34*	?	71*	?
CNC(=O)COc1ncnc2scc(-c3ccc(F)cc3)c12	1	.	7	.
CC1(C)CC(=O)c2cc(NC(=O)c3ccc(F)cc3)c(=O)oc2C1	2	4%[46.1 µM]	-4	?
O=[N+]([O-])c1ccccc1CSc1ccccn1	11	2%[46.1 µM]	53*	8%[46.1 µM]
COc1ccccc1NC(=O)COC(=O)c1ccccn1	-5	2%[46.1 µM]	-13	10%
CCn1c(=O)cc(OCC(=O)NCCCN2CCCC2=O)c2ccccc21	4	?	-9	18%[46.1 µM]
Cc1ccc(F)cc1NC(=O)c1cnccn1	10	11%	11	-13%
NS(=O)(=O)c1ccc(NCc2c(F)cccc2Cl)cc1	8	3%	27	0%
O=C(N/C(=C\c1ccccc1)C(=O)N1CCOCC1)c1ccccc1Cl	7	.	-6	.
O=C(NC1=C(Nc2ccc(Cl)cc2)C(=O)c2ccccc2C1=O)c1ccccc1	24*	?	38	?
CCCc1[nH]n(-c2ccc(F)cc2)c(=O)c1C=NCC1CCCO1 (centres undefined)	-1	.	0	.
Cc1cc(=O)n2[nH]c(SCc3ccccc3Cl)nc2n1	-2	5%[46.1 µM]	-5	12%[46.1 µM]
CCOC(=O)c1cc(S(=O)(=O)N2CCCC2)cn1C	-2	.	1	.
Cc1cc(C)cc(NC(=O)c2ccc3nc[nH]c3c2)c1	11	-32%	64*	4%
Cc1cc(C(c2nnnn2Cc2ccccc2)N2CCOCC2)c(C)n1-c1ccc2c(c1)OCO2 (centres undefined)	18*	-31%	42*	?
O=C(CCc1ccccc1)Nc1ccc(F)cc1F	23*	?	67*	-3%
CCOC(=O)c1[nH]c2c(c1-c1ccccc1)C(=O)CC(c1ccc(OC)c(OC)c1)C2 (centres undefined)	15*	-42%	-11	-29%
Oc1ccc(-c2cnc(-c3ccc(O)cc3)nc2)cc1	19	1.1µM*	10	3.2µM*
COC(=O)c1ccccc1NC(=O)CN1CCC(n2nnc3cc(F)ccc32)CC1	-2	4%	-3	1%
SMILES	CHX counter	MARV entry inh	Shiga toxin inh	Lassa entry inh
Cc1cccc(-n2ncc3c(N4CCCCCC4)ncnc32)c1	.	.	.	-5%[46.1 µM]
Cc1ccc(NC(=O)C(=O)NCc2ccco2)cc1	.	.	.	20%[46.1 µM]
COc1ccc(N=Cc2c(O)n(CC3CCCO3)c(=O)[nH]c2=O)cc1 (centres undefined)	11*	?	28	?
O=C(NC(NC(=S)Nc1cccc(C(=O)O)c1)C(Cl)(Cl)Cl)OCc1ccccc1 (centres undefined)	19*	?	29	13%
COc1ccc(S(=O)(=O)n2ccc(-c3cnc(-c4ccccc4)s3)n2)cc1	17*	?	37	?
COC(=O)c1cn[nH]c1NC(=S)Nc1ccc(Cl)c(Cl)c1	71*	?	118*	?
Cc1ccc(Cn2ncc3c(N4CCN(c5ccc(C)cc5)CC4)ncnc32)cc1	-5	?	15	0%
O=C(NCCCNCCCNC(=O)c1ccccn1)c1ccccn1	-3	2%	27	8%
Cc1nc2sc(-c3ccccc3)cc2c(=O)n1-n1cccc1	42*	?	113*	?
Cc1ccn2cc(-c3ccc4c(c3)NC(=O)CO4)nc2c1	32	.	75*	.
O=C(O)c1ccc(N/N=C/c2cc3c(cc2[N+](=O)[O-])OCO3)cc1	17	?	42*	13%[46.1 µM]
Cn1cc(CCNC(=O)c2ccc3nc(Cc4ccccc4F)oc3c2)cn1	30*	?	92*	-28%[46.1 µM]
COC(=O)c1ccc2c(c1)NC(=O)CS2	-2	?	-3	-17%[46.1 µM]

Assay outcomes as filed in PubChem BioAssay.
